The source of these data is PubChem BioAssay.

A number with no mark means an inactive call. For some assays here: Measured potencies and affinities stand elsewhere. Active and inactive are the calls of the source. Unless noted, no rule for the calls is given here.

For orientation: inhibition means the drop in the measured response relative to a control, in per cent.

Assay [1] can be described thus: antimalarial activity against Dd2 strain (AID 2302;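 active = growth inhibition above 50% at the single 2 µM test dose, taken to imply half-maximal potency below 2 µM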;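 also: 0% = DMSO untreated growth and 100% = chloroquine plus artemisinin killed control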). The conditions noted are these: P. falciparum Dd2 in RBCs, LDH growth readout, 72 h; at 2 µM; stronger effect = higher value.
Assay [2] in a line: human hepatoma cell viability loss – ATP luminescence, cytotoxicity control for P. falciparum antimalarial project, primary screen (AID 2303;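 active = inhibition above 50%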;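 also: 0% = DMSO wells and 100% = digitonin-killed cells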). The settings on record: HepG2 viability, 24-48 h, at 10 µM, stronger effect = higher value.
Assay [3] addresses L-lactate dehydrogenase (Plasmodium falciparum (isolate CDC / Honduras)) (UniProt Q27743). Kind of assay: PfLDH activity inhibition – cell lysate, 3D7 strain, counter-screen for P. falciparum growth inhibition project (AID 2304).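 Also: 0% = vehicle and 100% = reference inhibitor.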 The conditions noted are these: P. falciparum 3D7 crude extract, LDH APAD/NBT absorbance; at 2 µM; stronger effect = higher value.
A short description of assay [4]: inhibition of 3D7 malaria parasite growth – strain 3D7 (AID 2306).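 Also: 0% = DMSO wells and 100% = chloroquine plus artemisinin control wells.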 The settings on record: P. falciparum 3D7 erythrocytic growth, LDH absorbance, 72 h; at 2 µM; stronger effect = higher value.
The target in assay [5] is Calcium-dependent protein kinase 1 (Plasmodium falciparum (isolate 3D7)) (UniProt P62344). The assay is described as follows: PfCDPK1 kinase inhibitors, biochemical, TCAMS library (AID 1159585; cut-off not given, nearly all actives have IC50 up to about 0.98 µM;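 also: inhibitors leave more ATP so luminescence rises with inhibition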). The settings on record: recombinant PfCDPK1, Kinase-Glo ATP depletion luminescence.
Assay [6] has as its target Plasmodium falciparum protein kinase 6 (PK6, PF3D7_1337100) (UniProt Q8IDW1). Kind of assay: PfPK6 kinase inhibitors, biochemical, TCAMS library (AID 1159586). The settings on record: recombinant PfPK6, Kinase-Glo ATP depletion luminescence. In general terms: In Kinase-Glo more light means more ATP remaining.
Assay [7] addresses Protein kinase 7 (PK7), Plasmodium falciparum 3D7 (PF3D7_0213400) (UniProt Q7YTF7). The assay is described as follows: inhibition of Plasmodium PK7 catalytic activity – biochemical, TCAMS antimalarial set, Kinase-Glo luminescence (AID 1159587). The settings on record: recombinant PfPK7, Kinase-Glo ATP depletion luminescence.
Assay [8] concerns the target Calcium-dependent protein kinase 4 (Plasmodium falciparum (isolate 3D7)) (UniProt Q8IBS5). The assay is described as follows: PfCDPK4 kinase inhibitors, biochemical, TCAMS library (AID 1159588; cut-off not given, nearly all actives have IC50 up to about 0.91 µM). The settings on record: recombinant PfCDPK4, Kinase-Glo ATP depletion luminescence.

Protein kinase 7 (PK7), Plasmodium falciparum 3D7 (PF3D7_0213400), sequence (Q7YTF7 1-343): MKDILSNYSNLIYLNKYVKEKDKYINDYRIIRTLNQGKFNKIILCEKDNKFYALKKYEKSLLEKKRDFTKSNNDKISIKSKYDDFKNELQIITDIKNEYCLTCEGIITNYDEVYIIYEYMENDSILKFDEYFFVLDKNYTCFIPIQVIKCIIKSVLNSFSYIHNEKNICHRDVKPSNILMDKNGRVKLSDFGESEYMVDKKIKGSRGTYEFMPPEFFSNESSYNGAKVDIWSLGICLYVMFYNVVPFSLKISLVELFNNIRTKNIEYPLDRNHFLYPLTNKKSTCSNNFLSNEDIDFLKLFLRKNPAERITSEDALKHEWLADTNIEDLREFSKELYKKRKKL
L-lactate dehydrogenase (Plasmodium falciparum (isolate CDC / Honduras)), sequence (Q27743 whole entry, looked up): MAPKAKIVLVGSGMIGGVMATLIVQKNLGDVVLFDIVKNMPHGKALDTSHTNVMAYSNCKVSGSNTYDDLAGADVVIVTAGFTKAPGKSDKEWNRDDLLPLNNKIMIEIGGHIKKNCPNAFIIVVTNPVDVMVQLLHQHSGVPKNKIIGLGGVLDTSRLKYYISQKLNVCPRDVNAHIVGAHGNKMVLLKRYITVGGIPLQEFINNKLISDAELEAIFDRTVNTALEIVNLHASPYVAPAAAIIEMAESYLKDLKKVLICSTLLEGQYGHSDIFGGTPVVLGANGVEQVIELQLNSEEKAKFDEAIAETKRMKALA
Calcium-dependent protein kinase 1 (Plasmodium falciparum (isolate 3D7)), sequence (P62344 whole entry, looked up): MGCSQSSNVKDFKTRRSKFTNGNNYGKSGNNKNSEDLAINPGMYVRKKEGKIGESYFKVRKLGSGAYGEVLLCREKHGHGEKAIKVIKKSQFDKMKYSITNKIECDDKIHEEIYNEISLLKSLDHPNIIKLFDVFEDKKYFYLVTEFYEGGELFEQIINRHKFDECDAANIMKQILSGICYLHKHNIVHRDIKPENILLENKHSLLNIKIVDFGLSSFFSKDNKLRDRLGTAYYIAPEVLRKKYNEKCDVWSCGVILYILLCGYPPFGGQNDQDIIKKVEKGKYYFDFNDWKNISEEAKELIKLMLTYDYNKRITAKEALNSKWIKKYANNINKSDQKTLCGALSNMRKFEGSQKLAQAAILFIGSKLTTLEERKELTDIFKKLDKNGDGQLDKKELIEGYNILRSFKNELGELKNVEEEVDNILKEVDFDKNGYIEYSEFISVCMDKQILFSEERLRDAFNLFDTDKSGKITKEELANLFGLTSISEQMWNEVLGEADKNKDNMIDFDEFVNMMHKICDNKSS
Calcium-dependent protein kinase 4 (Plasmodium falciparum (isolate 3D7)), sequence (Q8IBS5 whole entry, looked up): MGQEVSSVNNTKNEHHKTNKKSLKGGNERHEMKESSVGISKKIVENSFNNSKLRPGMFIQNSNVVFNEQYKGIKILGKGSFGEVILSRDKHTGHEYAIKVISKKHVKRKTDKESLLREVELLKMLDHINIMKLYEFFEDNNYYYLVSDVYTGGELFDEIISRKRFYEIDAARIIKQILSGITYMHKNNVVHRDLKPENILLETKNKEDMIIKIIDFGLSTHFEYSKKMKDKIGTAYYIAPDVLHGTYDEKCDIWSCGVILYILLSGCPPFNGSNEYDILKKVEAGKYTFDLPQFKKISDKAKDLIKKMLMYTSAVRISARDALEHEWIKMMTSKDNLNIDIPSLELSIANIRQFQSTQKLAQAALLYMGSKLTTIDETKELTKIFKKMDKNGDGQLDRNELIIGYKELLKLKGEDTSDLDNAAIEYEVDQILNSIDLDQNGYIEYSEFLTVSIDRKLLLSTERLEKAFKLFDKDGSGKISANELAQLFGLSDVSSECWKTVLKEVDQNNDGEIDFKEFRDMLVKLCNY
Plasmodium falciparum protein kinase 6 (PK6, PF3D7_1337100), sequence (Q8IDW1 1-305): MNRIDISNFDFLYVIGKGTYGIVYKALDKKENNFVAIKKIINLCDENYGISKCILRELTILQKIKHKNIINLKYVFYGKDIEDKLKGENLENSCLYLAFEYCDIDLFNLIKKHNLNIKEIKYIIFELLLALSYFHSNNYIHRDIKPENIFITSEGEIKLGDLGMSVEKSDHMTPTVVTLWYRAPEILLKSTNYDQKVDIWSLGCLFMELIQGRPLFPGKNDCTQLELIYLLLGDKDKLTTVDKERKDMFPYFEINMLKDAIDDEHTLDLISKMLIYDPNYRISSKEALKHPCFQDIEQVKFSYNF

As for `CCN(CC)CCN(CCCc1ccc(-c2ccc(C(F)(F)F)cc2)cc1)C(=O)Cn1c(CCc2cccc(F)c2F)nc(=O)c2c1CCC2`, the growth inhibition is 27% in assay [1] and 92% (active) in assay [4]. For the same molecule, the inhibition was 38% in assay [2] and -2% in assay [3]. The result in assay [5], in assay [6], in assay [7] and in assay [8] was inactive.
Consider `CC(C)NCc1cccc(-c2ccc(-c3nc4ccc(C(F)(F)F)cc4[nH]3)cc2)c1`, for which the growth inhibition in assay [1] is 96% (active); in assay [4], 99% (active). The inhibition in assay [2] is 7%; in assay [3], -6%. Further, the result in assay [5], in assay [6], in assay [7] and in assay [8] was inactive.
Turning to `CCC(C)NC(=O)Nc1ccc(-c2cccc(-c3nc4ccc(C(F)(F)F)cc4[nH]3)c2)cc1` (configuration not stated), the growth inhibition in assay [1] is -1%; in assay [4], 97% (active). Besides, the results for the inhibition in assay [2] and in assay [3] were 45% and 0%, respectively. In addition, the outcome in assay [5], in assay [6], in assay [7] and in assay [8] was inactive.
As for `O=C(/C=C/c1ccc(Cl)c(Cl)c1)NCCCCCN1CCC(c2c[nH]c3cc(O)ccc23)CC1`, the growth inhibition in assay [1] was 2%; in assay [4] it was 101% (active). The results for the inhibition in assay [2] and in assay [3] were 32% and 3%, respectively. The outcome in assay [5], in assay [6], in assay [7] and in assay [8] was inactive.
Turning to `C=CCN(C(=O)c1ccc(Cl)c([N+](=O)[O-])c1)c1nc(-c2ccccc2)cs1`, the growth inhibition in assay [1] is 99% (active); in assay [4], 100% (active). The inhibition in assay [2] was -13%; in assay [3], -6%. Moreover, the result in assay [5], in assay [6], in assay [7] and in assay [8] was inactive.
With `COc1ccccc1N1CCN(c2cccc3c2nc(-c2cncc(C#N)c2)n3CCNCc2ccccc2)CC1`, the growth inhibition was 81% (active) in assay [1] and 101% (active) in assay [4]. The inhibition is -8% in assay [2] and 3% in assay [3]. Also, the result in assay [5], in assay [6], in assay [7] and in assay [8] was inactive.
For `Cc1cccc2[nH]c(-c3cccc(-c4ccc(NC(=O)c5ccncc5)cc4)c3)nc12`, the growth inhibition was 74% (active) in assay [1] and 98% (active) in assay [4]. Besides, the inhibition was 34% in assay [2] and -5% in assay [3]. The result in assay [5], in assay [6], in assay [7] and in assay [8] was inactive.
`Cc1cc(N[C@@H](CC(C)C)C(=O)NCc2cccc(F)c2)nc(NCC2CCCCC2)n1`: the results for the growth inhibition in assay [1] and in assay [4] were 70% (active) and 99% (active), respectively. Moreover, the inhibition was 3% in assay [2] and -3% in assay [3]. The outcome in assay [5], in assay [6], in assay [7] and in assay [8] was inactive.
As for `O=C(NC1CCCCC1)N(Cc1ccc(-c2ccc(CNC3CCCC3)cc2)cc1)C1CCN(Cc2ccccc2)CC1`, the growth inhibition is 86% (active) in assay [1] and 99% (active) in assay [4]. Moreover, the inhibition was 31% in assay [2] and 3% in assay [3]. Also, the outcome in assay [5], in assay [6], in assay [7] and in assay [8] was inactive.
As to `CN(Cc1ccc(-c2ccc(C(F)(F)F)cc2)cc1)C(=O)Cn1c(CCc2cccc(F)c2F)cc(=O)c2ccc(OCC3CCCN3C)cc21` (configuration not stated), the figures for the growth inhibition in assay [1] and in assay [4] were 37% and 87% (active), respectively. Besides, the inhibition is 100% (active) in assay [2] and -6% in assay [3]. Further, the result in assay [5], in assay [6], in assay [7] and in assay [8] was inactive.
Regarding `Cc1ccc(-c2cc(C(=O)Nc3ccc(S(=O)(=O)N4CCCC(C)C4)cc3)[nH]n2)c(O)c1` (configuration not stated), the growth inhibition in assay [1] was 99% (active); in assay [4], 102% (active). Also, the inhibition in assay [2] was 32%; in assay [3], -4%. Moreover, the outcome in assay [5], in assay [6], in assay [7] and in assay [8] was inactive.
As for `Cc1cccc(C(=O)Nc2ccnc(N3CCC(N(C)Cc4cccc(C#N)c4)CC3)c2)c1`, the growth inhibition in assay [1] is 52% (active); in assay [4], 101% (active). The inhibition was 5% in assay [2] and -2% in assay [3]. For the same molecule, the result in assay [5], in assay [6], in assay [7] and in assay [8] was inactive.
In the case of `COc1ccc2nccc([C@@H](O)CN3CCC(NCc4ccc(OC)c(NC=O)c4)CC3)c2c1`, the values for the growth inhibition in assay [1] and in assay [4] were -1% and 97% (active), respectively. For the same molecule, the inhibition was 0% in assay [2] and 3% in assay [3]. Moreover, the result in assay [5], in assay [6], in assay [7] and in assay [8] was inactive.
On to `CCNC(=O)c1ccc(-n2nc(C)cc2-c2ccccc2)cc1`, for which the growth inhibition in assay [1] was 54% (active); in assay [4], 89% (active). Besides, the inhibition in assay [2] is 11%; in assay [3], 2%. The result in assay [5], in assay [6], in assay [7] and in assay [8] was inactive.
Take `COCCN1CCC(N(Cc2ccc(-c3ccc(OC(F)(F)F)cc3)cc2)C(=O)Cn2c(CCc3cccc(F)c3F)cc(=O)c3ccccc32)CC1`: the growth inhibition in assay [1] was 92% (active); in assay [4] it was 96% (active). The inhibition in assay [2] is 100% (active); in assay [3], -10%. Further, the result in assay [5], in assay [6], in assay [7] and in assay [8] was inactive.
`CC(=O)Nc1ncc(C(=O)Nc2cccc(-c3cccc(-c4nc5ccccc5[nH]4)c3)c2)s1`: the growth inhibition in assay [1] was 38%; in assay [4], 92% (active). For the same molecule, the values for the inhibition in assay [2] and in assay [3] were 16% and 0%, respectively. The result in assay [5], in assay [6], in assay [7] and in assay [8] was inactive.
As for `CN1CCC(C(=O)Nc2ccc(-c3ccc(-c4nc5ccc(C(F)(F)F)cc5[nH]4)s3)cc2)CC1`, the growth inhibition in assay [1] is 95% (active); in assay [4] it was 101% (active). In addition, the inhibition in assay [2] is 53% (active); in assay [3] it was 4%. Also, the outcome in assay [5], in assay [6], in assay [7] and in assay [8] was inactive.
With `CN(C)c1ccc(C=C2SC(=N)N(c3nccs3)C2=O)cc1`, the growth inhibition in assay [1] is 50% (active); in assay [4] it was 97% (active). The inhibition in assay [2] is 38%; in assay [3] it was 2%. The outcome in assay [5], in assay [6], in assay [7] and in assay [8] was inactive.
As to `CC1(C)N=C(N)N=C(N)N1OCCCc1cc(Cl)c(Cl)cc1Cl`, the growth inhibition in assay [1] is 96% (active); in assay [4] it was 95% (active). The figures for the inhibition in assay [2] and in assay [3] were 55% (active) and 2%, respectively. The outcome in assay [5], in assay [6], in assay [7] and in assay [8] was inactive.
